Source: PubChem BioAssay (Columbia University Molecular Screening Center)
E-sel TNF inh – blocks E-selectin expression induced by TNF alpha. HUVEC TNFa-induced E-selectin immunofluorescence, high content. inhibition, % at 2 µM. hit rate 0.71% among 120,000. AID 1246;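 active means inhibition above the batch mean plus 3 SD, and confirmed as a hit on visual image review, cut at about 43% in these data; inconclusive means passes the inhibition cutoff but fails visual image review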;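 further: 0% = TNF-stimulated DMSO wells and 100% = unstimulated control wells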
HUVEC tox TNFa – HUVEC cytotoxicity counter-screen, TNF alpha stimulated | HUVEC TNFalpha-stimulated, Hoechst cell count, imaging | cell count reduction, % at 2 µM | hit rate 0.17% among 93,000 | AID 848;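 active means cell count reduction exceeding the screen mean by over 5 SD, scaled to untreated wells per plate, cut at about 78% in these data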;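 further: cells counted after 24 h of TNF alpha exposure following the 1 h pretreatment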
VCAM1 TNFa inh – reduces TNF alpha induced VCAM1 expression in HUVEC. inhibition, % at 2 µM. AID 802. HUVEC TNFa-induced VCAM-1 immunofluorescence, high-content imaging. hit rate 0.48% among 95,000;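 active means inhibition above the batch mean plus 3 SD, with images confirmed as a hit by eye, cut at about 37% in these data; inconclusive means inhibition above that limit but hit not confirmed in images; inactive means inhibition not above that limit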;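 further: 0% = TNF-stimulated DMSO wells and 100% = unstimulated control wells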
F-actin modifier – alters cytoskeleton assembly in HUVEC cells; HUVEC TNFa F-actin phalloidin imaging, high content; inhibition, % at 2 µM; hit rate 0.18% among 91,000;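 active means inhibition above the batch mean plus 3 SD and confirmed as a hit by visual image inspection, cut at about 30% in these data, passing the limit was not always enough; inconclusive means above the inhibition threshold but rejected on visual inspection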
* hit, by the source's call; ? = inconclusive; / = no result given. In the library only some 1.2% were active in any assay of this set; here they are far more common.

SMILES	E-sel TNF inh	HUVEC tox TNFa	VCAM1 TNFa inh	F-actin modifier
COC(=O)c1cccc(S(=O)(=O)N(Cc2ccco2)Cc2cc3ccc(OC)cc3[nH]c2=O)c1	/	61	87*	-28
CC(C)CC(=O)NCCc1ccncc1	5	-5	6	8
CC(=O)c1nnn(-c2nc(N)nc(N(c3ccccc3)c3ccccc3)n2)c1C	61*	-13	4	60
CC(=O)Nc1ccc(NC2(C)C(=O)c3ccccc3C2=O)cc1	/	88*	93*	-23
CN1CCN(c2ncnc3c2sc2nc(N4CCOCC4)c4c(c23)CCC4)CC1	-1	-10	26	2
CC(=O)c1c(C)nc(C)nc1NC(=O)Cc1ccccc1	-7	/	/	/
CC1CCCCN1C(=O)c1cc(-c2ccc(Cl)c(Cl)c2)on1 (stereo unspecified)	11	-20	-10	68
CCOC(=O)c1sc(NC(=O)CSc2nc3c(cc2C#N)CCC3)c(C#N)c1C	10	-61	86*	18
O=C(Nc1nc(-c2ccncc2)cs1)c1ccc(S(=O)(=O)N2CCOCC2)cc1	63*	-13	-2	0
O=C(/C=C/c1ccc(F)cc1)NC(=S)Nc1ccccc1C(=O)NC1CCCCC1	54*	25	-14	/
O=C(Oc1ccc(/C=N/O)cc1)c1ccccc1	-20	-16	0	-16
COc1ccc(C2=Nn3c(nnc3-c3ccncc3)SC2)cc1OC	-8	-15	3	9
COC(=O)Cc1c(C)nc2nc(NCc3ccccc3OC)[nH]n2c1=O	11	-2	12	7
CCc1cc(OCCOCCN(C)C)ccc1Cl	92*	/	/	/
COc1ccc(C2C(C(=O)Nc3cccnc3)=C(C)Nc3nc(-c4cccs4)nn32)cc1 (stereo unspecified)	100*	-31	17	-15
CCOc1ccccc1C(=O)Nc1ccc(-c2nnc(-c3ccc(C)cc3)o2)cc1	72*	6	-15	2
CC1=C(C(=O)Nc2ccc(C)cc2)C(c2ccc(N(C)C)cc2)NC(=O)N1 (stereo unspecified)	-1	-8	7	4
Cc1cccc(C(=O)NCC(=O)Nc2ccc(S(=O)(=O)Nc3nc(C)cc(C)n3)cc2)c1	-8	/	/	/
Cc1nnc2n(C3CCCCC3)c(=O)c3c4c(sc3n12)CCC4	/	-26	3	-16
N#CCc1nc2c3c4c(sc3ncn2n1)CCCC4	0	27	60*	-26
Oc1ccccc1C1=Nc2ncnn2C(c2ccccc2)C1 (stereo unspecified)	96*	/	/	/
COC(=O)c1ccc2[nH]c(C)c(CN3CCCC3)c(=O)c2c1	-34	/	/	/
Cc1cc(OCC(=O)Nc2ccncc2)c(C)cc1Br	66*	-23	-3	15
COc1ccc(CNC(=O)c2ccc(NC(=O)CC3SC(N4CCCCC4)=NC3=O)cc2)cc1 (stereo unspecified)	77*	-1	-2	-31
O=C1CC(c2ccccc2)SC(N(c2ccccc2)c2ccccc2)=N1 (stereo unspecified)	62*	/	/	/
SMILES	E-sel TNF inh	HUVEC tox TNFa	VCAM1 TNFa inh	F-actin modifier
COc1cccc(C(=O)N/N=C/c2ccc(OC3CSC3)cc2)c1	10	94*	/	-135
CC(=O)c1c(C(C)=O)c(C)n(NC(=O)c2ccccc2O)c1C	2	-16	-4	76*
Cc1ccc(NC(=O)Cn2cnc3sc(C(=O)NCCN(C)C)c(C)c3c2=O)cc1Cl	50*	-1	9	-15
COc1ccc(N(CC(=O)N2CCc3ccccc32)S(=O)(=O)c2c(C)nn(C)c2C)cc1	32	-1	-4	-4
Cc1n[nH]c(C)c1CCc1nc2c3ccccc3nc(SCC(N)=O)n2n1	/	-20	-4	-42
CCn1c(SCC(=O)Nc2ccccc2OC)nnc1-c1cnccn1	62*	-34	-2	33
Cc1cc(NC(=O)c2noc3c2CCCCC3)no1	/	2	1	-6
O=C(COC(=O)c1ccccc1Nc1ccccc1)Nc1ccccc1	6	/	/	/
CCOC(=O)c1ccc(NC(=S)NCC(O)c2ccccc2)cc1 (stereo unspecified)	73*	/	-46	18
Cc1cc(Cl)ccc1NC(=S)N1CCN(Cc2ccc3c(c2)OCO3)CC1	3	/	/	/
CCOC(=O)C1=C(O)/C(=C/c2cn(CC(=O)NCC3CCCO3)c3ccccc23)SC1=Nc1ccc(C)cc1 (stereo unspecified)	-15	24	89*	20
CCCC12CN3CCN(CC(C3)/C1=N\NC(=O)c1ccc(F)cc1)C2	11	/	/	/
Cc1nnc(SCC(=O)Nc2ccc3c(c2)OCCO3)n1N	12	-17	1	-11
CCOC(=O)c1ccc(NC(=O)Cn2ncc(Cl)c(Cl)c2=O)cc1	100*	/	/	/
COc1ccc(C(=O)C(CO)Oc2ccccc2OC)cc1OC (stereo unspecified)	73*	-29	5	3
CCOC(=O)C(NC(=O)c1ccccc1)(OCC1(CC)COC1)C(F)(F)F (stereo unspecified)	-15	-32	-6	8
CC1CC(C)CN(S(=O)(=O)c2ccc(C(=O)NCc3ccc4c(c3)OCO4)cc2)C1 (stereo unspecified)	/	0	6	0
O=C1c2ccccc2C(Nc2ccc(S(=O)(=O)N3CCCCCC3)cc2)N1c1ccccn1 (stereo unspecified)	20	-6	0	-10
CC(=O)Oc1ccc2ccccc2c1C(NC(=O)Cc1ccccc1)c1ccccc1Cl (stereo unspecified)	-37	-5	18	-10
CSc1nnc2n(-c3ccccc3)c(=O)c3c4c(sc3n12)CCC4	-17	77	58*	-11
COc1ccc(NC(=O)/C(C#N)=C/c2c(C)nn(-c3ccc(F)cc3)c2Cl)cc1Cl	6	/	/	/
COc1ccc(C(=O)/C=C/Nc2ccc([N+](=O)[O-])cc2C)cc1OC	/	-4	2	-2
C=CCN1C(c2ccc(Br)cc2)=CS/C1=C(/C#N)c1nnc(N2CCOCC2)n1-c1ccccc1	9	/	/	/
Cc1ccc(C(=O)COC(=O)CNC(=O)C(c2ccccc2)c2ccccc2)cc1[N+](=O)[O-]	0	0	-1	-11
Cc1ccn2c(NC(=O)c3ccco3)c(-c3ccccc3)nc2c1	-12	-13	97*	16
SMILES	E-sel TNF inh	HUVEC tox TNFa	VCAM1 TNFa inh	F-actin modifier
CCn1c(O)c(/C=N/N=C/c2ccccc2)c2ccc(C3=NNC(=O)CC3)cc21	28	-5	12	-2
CC(C)c1nnc(NC(=O)CCC(=O)N2CCN(C3CCCCC3)CC2)s1	21	23	36*	-3
CCOc1ccc2nc(NC(=O)Cc3cccs3)sc2c1	1	1	-22	-6
COc1ccccc1-c1nnc2n1N=C(c1ccc(O)c(O)c1)CS2	29	56	96*	2
CCN1C/C(=C/c2ccc(OC)c(O)c2)C(=O)/C(=C/c2ccc(OC)c(O)c2)C1	60*	/	/	/
N#Cc1ccccc1CSc1ccc(-c2nc3ccccc3[nH]2)cn1	-13	-1	-5	-28
Cc1ccccc1Cn1c(C(=O)OC(C)C)cc2c1ccn2C	-16	3	12	-10
CN(c1ccc(C(=O)NCC2CCCO2)cc1)S(C)(=O)=O (stereo unspecified)	65*	-13	12	13
COc1cccc(C(=O)Nc2cccc(OC(C)=O)c2)c1	-6	-8	-3	20
O=C(COc1cccc2ccccc12)N1CCN(c2ccccn2)CC1	-64	-8	-12	-1
N#Cc1cc2c(nc1SCC(=O)N1CCCCC1)CCCC2	-6	19	52*	7
COCCn1c(SCC(=O)c2ccc3c(c2)OCCO3)nnc1C(C)C	-11	-6	14	-2
CCOC(=O)CN(C(=O)CSc1nnc(CNc2ccc(F)cc2)o1)c1ccccc1	-23	-5	0	-30
